CRFR2-BP ag: CRF-BP/CRF-R2 complex agonism; HEK293 CRF-R2/CRF-BP, calcium dye fluorescence (FLIPR); percent of saturating CRF peptide response; activation, % at 13.2 µM; 350,000 compounds, 0.46% hits; AID 588473;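 active means activation of at least 50%, plus an integration ratio under a set limit after plate pattern correction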;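 further: plate controls were neutral control wells without compound for no effect and CRF at EC100 for full effect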
RTF Ca sens act: increases calcium sensitivity of human cardiac regulated thin filaments. P19429+P45379. IANBD-labeled TnC RTF fluorescence at EC20 calcium; 0% EC20 calcium, 100% full calcium. activation, % at 7.2 µM. 340,000 compounds, 0.24% hits. AID 493008;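 active means activation above the mean over all tested compounds plus 3 SD, cut at about 30% in these data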;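 further: rise in fluorescence read as greater calcium sensitivity of cardiac thin filaments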
CRFBP-R2 block: CRF-BP/CRF-R2 complex antagonism; HEK293 CRF-R2/CRF-BP, CRF-induced calcium fluorescence; inhibition, % at 11.8 µM; 350,000 compounds, 0.59% hits;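 active means inhibition of the ligand-induced calcium signal above about 50% at the single tested concentration, limit read from the data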
RTF Ca sens inh: cardiac RTF calcium desensitization | P19429+P45379 | IANBD-labeled cardiac RTF, Ca2+ fluorescence | inhibition, % at 7.15 µM | 340,000 compounds, 0.12% hits | AID 493244;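 active means inhibition above the mean inhibition of all tested compounds plus 3 SD, cut at about 17% in these data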;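 further: assay run at fixed EC70 calcium of 1.6 mM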
IDE cell activ: activators of human insulin-degrading enzyme in cells. P14735. HEK cells, FAbeta-B cleavage, fluorescence polarization; 0% vehicle, 100% cell-free pure enzyme wells. activation, % at 5.96 µM. 340,000 compounds, 0.073% hits;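 active means activation above the mean of all tested compounds plus 3 SD, set per screening campaign, cut at about 17% in these data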
Target sequence (P14735 whole entry, looked up): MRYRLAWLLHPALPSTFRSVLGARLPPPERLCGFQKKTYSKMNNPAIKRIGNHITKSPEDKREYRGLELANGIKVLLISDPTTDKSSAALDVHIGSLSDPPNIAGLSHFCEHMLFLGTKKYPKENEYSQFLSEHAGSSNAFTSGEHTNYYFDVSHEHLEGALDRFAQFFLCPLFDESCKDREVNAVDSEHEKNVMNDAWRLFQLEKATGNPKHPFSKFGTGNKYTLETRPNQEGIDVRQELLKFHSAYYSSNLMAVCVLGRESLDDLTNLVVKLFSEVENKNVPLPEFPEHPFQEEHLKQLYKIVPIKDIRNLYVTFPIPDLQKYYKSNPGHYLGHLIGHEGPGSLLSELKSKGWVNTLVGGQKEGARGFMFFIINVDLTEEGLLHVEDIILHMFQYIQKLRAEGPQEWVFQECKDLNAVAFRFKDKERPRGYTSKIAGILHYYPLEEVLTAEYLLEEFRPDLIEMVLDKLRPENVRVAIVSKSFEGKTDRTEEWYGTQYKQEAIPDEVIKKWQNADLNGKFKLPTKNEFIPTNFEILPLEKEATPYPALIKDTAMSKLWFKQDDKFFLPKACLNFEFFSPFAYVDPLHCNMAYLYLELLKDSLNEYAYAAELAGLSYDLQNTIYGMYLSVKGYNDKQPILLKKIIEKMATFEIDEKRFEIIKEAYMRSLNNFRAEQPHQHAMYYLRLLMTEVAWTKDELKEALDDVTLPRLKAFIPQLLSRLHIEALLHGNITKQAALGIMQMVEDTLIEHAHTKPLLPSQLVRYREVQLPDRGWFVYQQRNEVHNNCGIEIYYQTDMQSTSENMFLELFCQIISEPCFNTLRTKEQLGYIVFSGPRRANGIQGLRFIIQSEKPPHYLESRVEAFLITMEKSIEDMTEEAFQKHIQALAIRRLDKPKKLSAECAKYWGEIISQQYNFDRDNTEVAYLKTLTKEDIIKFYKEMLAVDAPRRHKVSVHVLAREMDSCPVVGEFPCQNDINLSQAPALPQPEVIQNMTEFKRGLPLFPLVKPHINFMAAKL
IDE cell inh: inhibits human insulin-degrading enzyme in HEK cells; P14735; FAbetaB cleavage, fluorescence polarization; inhibition, % at 5.59 µM; 320,000 compounds, 0.41% hits; AID 434962;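 active means percent inhibition above the average of all tested compounds plus 3 SD, set per screening campaign, cut at about 16% in these data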;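 further: IDE supplied by intact live HEK cells; FP after avidin binding of uncleaved biotin substrate so inhibition keeps polarization high; 0% = DMSO wells and 100% = 60 µM reference IDE inhibitor Ii1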
IDE cell inh cf: cellular human IDE inhibition, confirmation | shares compounds with IDE cell inh | HEK cells, FAbetaB cleavage, fluorescence polarization | inhibition, % at 5.59 µM | 1,200 compounds, 51% hits | AID 435028;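 active means mean inhibition across triplicate wells above the cutoff set by the earlier primary insulin-degrading enzyme screen, cut at about 16% in these data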;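 further: 0% = DMSO wells and 100% = 60 µM reference IDE inhibitor Ii1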
HEK cytotox: kills HEK cells in IDE inhibitor counter-screen | HEK293 cytotoxicity, ATP luminescence | 1,200 compounds, 28% hits | shares compounds with IDE cell inh | AID 449730 | inhibition, % at 5.59 µM; in the data active means inhibition above about 22%;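 further: 0% = vehicle wells and 100% = reference cytotoxic drug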
The depositor's hits bear a star; i = inactive; . = no result shown; + = active, no number. Hits are enriched below; roughly 1.5% of the tested compounds scored in any of these assays.

SMILES	CRFR2-BP ag	RTF Ca sens act	CRFBP-R2 block	RTF Ca sens inh	IDE cell activ	IDE cell inh	IDE cell inh cf	HEK cytotox
Cc1ccc2[nH]c3c(N4CCOCC4)ncnc3c2c1	0	-1	25	-2	-11	29*	9	21
O=C(O)c1cccc(NN=C2c3ccccc3-c3ccccc32)c1	0	3	27	9	2	.	.	.
O=C(Nc1ccccc1Br)C1CCN(S(=O)(=O)c2cccs2)CC1	-3	-7	-4	-6	5	4	.	.
CCOC(=O)/C(C#N)=C(C)/C=C1\Sc2ccccc2N1CC	122*	169*	-156	-2	-64	44*	78*	36*
COc1ccc(C(C(=O)NC2CCCC2)N(C(=O)c2ccoc2C)c2ccccc2)cc1 (stereo unspecified)	0	-5	1	-3	2	-4	.	.
N#C/C(=C\c1ccc(N2CCOCC2)o1)C(=O)NCCc1ccccc1	200*	64*	-297	-88	-140	72*	78*	8
CCCCn1nc(C(=O)Nc2ccc(-n3cnnn3)cc2)c2ccccc2c1=O	1	3	-8	2	-2	2	.	.
Cc1[nH]n(-c2ccccc2)c(=S)c1C=NCCCN=Cc1c(C)[nH]n(-c2ccccc2)c1=S	-1	1	-1	-10	-16	32*	4	123*
Cc1ccc(-c2cc3ncc(C#N)c(N)n3n2)cc1	2	2	-7	-1	1	4	.	.
CN(C)C1(CNC(=O)C2CCN(S(=O)(=O)c3ccccc3C(F)(F)F)CC2)CCCCC1	0	-4	-8	-5	5	-4	.	.
Cc1ccc(N2C(=O)c3cccc4c(N)ccc(c34)C2=O)c2cccnc12	201*	754*	-176	i	-80	84*	65*	68*
COc1ccc(OC2C(=O)N(c3ccc(C)c(C)c3)C2c2ccc(OC)c(OC)c2)cc1 (stereo unspecified)	4	-5	17	2	4	-2	.	.
CC(=O)Oc1ccc(N2C(=O)c3cccc4c([N+](=O)[O-])ccc(c34)C2=O)cc1	4	4	75*	3	-4	18*	13	68*
O=C(CCC(=O)c1ccc(-c2ccccc2)cc1)Nc1cccnc1	2	4	-10	1	-9	17*	2	15
Cc1ccccc1N(CC(=O)N1CCN(Cc2ccccc2)CC1)S(C)(=O)=O	5	.	70*	.	.	.	.	.
CCCCCCN1C=CC=C/C1=C/C=C(C#N)C#N	41	9	-79	-13	-39	29*	36*	8
COc1ccc([C@@H]2CC=C(C(=O)O)[C@H](c3ccccc3F)N2S(=O)(=O)c2ccc(C)cc2)cc1OC	0	-4	0	3	2	2	.	.
CC(=Nc1ccccc1O)c1sc2ccccc2c1O	36	7	-68	-10	-89	84*	96*	10
O=C(COC(=O)/C=C/c1cccc(Cl)c1)NC1CC1	-1	2	3	-11	-3	-2	.	.
CC(C)[C@H](NC(=O)c1ccc(C(C)(C)C)cc1)C(=O)N1CCN(Cc2ccc3c(c2)OCO3)CC1	-1	-2	-25	0	1	19*	4	53*
S=C(Nc1ccccc1)Nc1nc2ccccc2n1CCOc1ccccc1	0	4	-25	-3	-22	29*	18*	7
Nc1c(C(=O)c2ccccc2)sc2nsc(SCCN3CCOCC3)c12	69*	.	-92	.	.	29*	61*	58*
CC1CC(C)CN(C(=O)CSc2nc(Cc3cccs3)nc3ccccc23)C1 (stereo unspecified)	-1	8	154*	-10	7	-3	.	.
CCCCOc1ccc(-c2nc(/C=N/c3nccs3)c(O)o2)cc1	-1	2	-12	-4	3	2	.	.
COc1ccc(S(=O)(=O)c2c(N)n(Cc3ccco3)c3nc4ccccc4nc23)cc1	45	3	-38	-27	-13	23*	10	5
SMILES	CRFR2-BP ag	RTF Ca sens act	CRFBP-R2 block	RTF Ca sens inh	IDE cell activ	IDE cell inh	IDE cell inh cf	HEK cytotox
CCc1ccc(C(=O)C(C)OC(=O)c2cccc(S(=O)(=O)N3CCOCC3)c2)cc1 (stereo unspecified)	0	-13	6	-12	2	-1	.	.
COC(=O)C1(C)COP(=O)(NC23CC4CC(CC(C4)C2)C3)OC1 (stereo unspecified)	-1	-4	33	-6	4	.	.	.
N=c1oc2c3c4c(cc2cc1C(=O)Nc1ccccc1)CCCN4CCC3	271*	+	-317	i	-30	51*	26*	21
CC(=O)N1CCC2(CC1)C(C#N)=C(N)OC1=C2C(=O)CC(C)(C)C1	-1	-3	-1	-1	2	-1	.	.
Cc1cccc(N2CCN(C(=O)Cn3sc4nc(C)cc(C)c4c3=O)CC2C)c1 (stereo unspecified)	-1	0	10	-5	-73	41*	12	76*
CC1CCN(c2ccc3c(c2)S(=O)(=O)c2cccc(C(=O)NCc4cccc(F)c4)c2C3=O)CC1	92*	164*	-29	-98	-13	24*	32*	23*
CS(=O)(=O)N(CC(=O)N1CCCCCC1)c1cccc([N+](=O)[O-])c1	0	2	-6	-5	7	7	.	.
Cc1cc(C)c2c(=O)n(CC(=O)NCCCN3CCN(c4ccccc4F)CC3)sc2n1	0	.	20	.	.	39*	11	115*
O=C1C=C(/C=C/c2ccccc2)C[C@@H](c2ccc3c(c2)OCO3)C1	-1	4	12	0	0	0	.	.
CCOC(=O)c1ccc(/C=C2/C=C(c3ccccc3)N(c3ccc(Cl)c(C(=O)O)c3)C2=O)cc1	96*	11	-171	-14	-7	17*	44*	84*
Cc1ccc(-c2csc(Nc3ccc(C(=O)O)cc3)[n+]2Cc2ccccc2)cc1	-7	-2	69*	-7	5	-5	.	.
CCN(CC)c1ccc(/C=C/C(=O)c2ccc(Br)cc2)cc1	325*	476*	-343	i	-118	163*	61*	14
CCc1cc(C(=O)NNC(=S)NC(C)c2ccccc2)cs1 (stereo unspecified)	-5	4	-13	-1	-5	19*	7	15
CCN1CCN(c2cc(N3CCN(C(=O)c4ccco4)CC3)c3c4c(onc24)-c2ccccc2C3=O)CC1	0	2	-3	3	1	5	.	.
O=C(NC1CCCCC1)C1CCN(C(=O)c2ccc(Cl)cc2)CC1	0	-5	-10	-6	1	7	.	.
Cc1cccc(N2CCN(C(=O)c3cccc(N4C(=O)C5CC=CC(C)C5C4=O)c3)CC2)c1C (stereo unspecified)	-1	0	-8	-7	-58	53*	36*	19
COc1cc(/C=C(/C#N)C(=O)NC(C)c2ccccc2)cc(OC)c1O (stereo unspecified)	35	-4	-53	-10	-53	75*	79*	10
